The values below come from PubChem BioAssay (Tox21).

“And” between values parts separate entries of the source, which are not always exact repeats. Equal entries are not always repeated. Records with an inconclusive call do not appear. Where a call stands in place of a potency, no number is given. The source made the active and inactive calls. The call rests on the fitted dose curve; in most records, active means well fitted cell-killing curve with a large enough effect in the repeat runs; inconclusive means weak or mixed curves, or effect the other way; inactive means flat fitted curve, though single readings scatter.
Potency means the concentration at half of the fitted maximal effect.

This assay is described as follows: Caspase-3/7 induction in HepG2 cells by small molecules, qHTS cell viability counter screen (AID 1346981). Further: nearly all actives have a fitted effect of over 30% in size. Particulars: CellTiter-Fluor fluorescence, 17 h; series mostly up to 92.4 µM. From the text: U.S. Tox21 Program National Center for Advancing Translational Sciences [NCATS] NIH Chemical Genomics Center [NCGC] U.S. Environmental Protection Agency [EPA] National Institutes of Environmental Health Sciences [NIEHS] National Toxicology Program [NTP] U.S. Food and Drug Administration [FDA] Tox21 Assay Overview: Apoptosis is a process of programmed cell death and plays a central role in the development of multicellular organisms. It is a highly regulated process and induces cell death by activating caspases, which are the members of cysteine aspartic acid-specific protease (caspase) family. Caspases involved in apoptosis are classified by their mechanism of action as initiator caspases (caspase-2, -8, -9 and -10) and executioner caspases (caspase-3, -6, and -7). Inhibition of apoptosis results in number of cancers, autoimmune diseases, inflammatory diseases and viral infection. To identify small molecule compounds that induce apoptosis, a homogeneous, luminescent Caspase-Glo 3/7 assay was used. Wild type HepG2 cells were used to screen Tox21 libraries for identifying caspase-3/7 activity inducers. Also cytotoxicity of the compounds was tested in parallel by measuring the cell viability using CellTiter-Fluor assay system in the same wells.
Tox21 Assay Protocol Summary: HepG2 cells were dispensed at 2,000 per well in 5uL of culture medium into white solid bottom 1536-well plates (Corning Life Sciences, Corning, NY) using a Multidrop Combi (Thermo Scientific, Waltham, MA) dispenser. The assay plates were incubated at 37 C and 5% CO2 for 5hr, and then 23nL of compounds dissolved in DMSO and positive control were transferred using a Pintool station ([…], San Diego, CA). The assay plates were incubated at 37C and 5% CO2 for 17hr. For cytotoxicity read, after 16hr incubation at 37C, 1uL CellTiter-Fluor reagent (Promega Corporation, Madison, WI) was added to each well of the assay plates using Flying Reagent Dispenser (FRD, Aurora Discovery, San Diego, CA). After 1hr incubation at 37C and 5% CO2, the fluorescence signal was quantified using a ViewLux plate reader (PerkinElmer, Shelton, CT).
Turning to `CCCCNS(=O)(=O)c1ccc(C)cc1`, the Potency result was “inactive”.

As to `CCCCCCOC(=O)C(C)CC` (stereo not given), the Potency result is “inactive”.

Regarding `Nc1nc(N)nc(-c2cc(Cl)ccc2Cl)n1`, the Potency result is “inactive”.

With `C#C[C@]1(OC(C)=O)CC[C@H]2[C@@H]3CCC4=C[C@@H](OC(C)=O)CC[C@@H]4[C@H]3CC[C@@]21C`, the Potency entry was “inactive”.

For the compound `Cc1ccc(-c2ccccc2)cc1`, the Potency entry was “inactive”.

As for `CCCc1ccc(OCC(=O)N2CCN(C(=O)COc3ccc(CCC)cc3OC)CC2)c(OC)c1`, the Potency entry is “inactive”.

For `Cc1c(C)c2c(c(C)c1OC(=O)c1cccnc1)CC[C@@](C)(CCC[C@H](C)CCC[C@H](C)CCCC(C)C)O2`, the Potency entry was “inactive”.

As to `CCCCCCCCCCOC(=O)c1ccccc1C(=O)OCCCCCCCC`, the Potency result is “inactive”.

On to `Cc1c(C)c([N+](=O)[O-])c(C(C)(C)C)c([N+](=O)[O-])c1C`, for which the Potency entry is “inactive”.

In the case of `Nc1ccc(Oc2ccc(Cl)cc2)cc1`, the Potency result is “inactive”.

`CCC(C)(CCC(C)C)C(=O)[O][Sn]([CH3])([CH3])[O]C(=O)C(C)(CC)CCC(C)C` (stereo not given): the Potency entry is “inactive”.

As to `CN(C)C(=O)COC(=O)Cc1ccc(OC(=O)c2ccc(N=C(N)N)cc2)cc1`, the Potency result was “inactive”.

As to `O=c1oc2cc(O)ccc2c2oc3cc(O)ccc3c12`, the Potency entry is “inactive”.

For `CCC(CC)(CC(=O)Nc1cccc(/C=C/c2nc(C3CCC3)cs2)c1)C(=O)O`, the Potency result is “inactive”.

Consider `OC/C=C/CO`, for which the Potency result is “inactive”.

Take `O=S(=O)(O)c1ccc(N=Nc2c(O)ccc3ccccc23)cc1`: the Potency was 30.6 µM (active).

Turning to `Cc1nc2n(c(=O)c1CCN1CCC(c3noc4cc(F)ccc34)CC1)CCCC2`, the Potency result is “inactive”.

On to `CCCC(=O)OC(C)(C)Cc1ccccc1`, for which the Potency entry is “inactive”.

With `CC(C)(c1cc(Br)c(OCC(Br)CBr)c(Br)c1)c1cc(Br)c(OCC(Br)CBr)c(Br)c1` (stereo not given), the Potency result was “inactive”.

Regarding `O=C(O)Cc1ccccc1Nc1c(Cl)cccc1Cl`, the Potency result is “inactive”.

In the case of `CC1(C)CC(O)CC(C)(C)N1`, the Potency entry was “inactive”.

In the case of `COc1ccc(-c2coc3cc(O)ccc3c2=O)cc1`, the Potency entry is “inactive”.

Take `S=c1nccc[nH]1`: the Potency result is “inactive”.

Take `O=C1OC2(c3ccc(O)cc3Oc3cc(O)ccc32)c2ccc(N=C=S)cc21`: the Potency result was “inactive”.

On to `C=CC(C)(CCC=C(C)C)OC=O` (stereo not given), for which the Potency entry is “inactive”.

As for `CCC(CC)C(C)CCOC(C)=O` (stereo not given), the Potency result is “inactive”.

As for `OC1CCC(C2CCCCC2)CC1` (stereo not given), the Potency result was “inactive”.

`O=C(/C=C/c1ccccc1)OC/C=C/c1ccccc1`: the Potency result was “inactive”.

`O=[N+]([O-])c1ccc(O)cc1C(F)(F)F`: the Potency is 43.3 µM (active).

`OC[C@@H](O)[C@@H](O)CO`: the Potency entry is “inactive”.

Regarding `NC(=S)NC(N)=S`, the Potency entry was “inactive”.

Take `COc1c(C)c2c(c(O)c1C/C=C(\C)CCC(=O)OCCN1CCOCC1)C(=O)OC2`: the Potency entry is “inactive”.

With `Cc1c(N)cccc1C(F)(F)F`, the Potency entry was “inactive”.

Turning to `C#Cc1ccc(-c2ccccc2F)cc1`, the Potency entry was “inactive”.

For `S=C([S-])NCCNC(=S)[S-].S=C([S-])NCCNC(=S)[S-].[Mn+2].[Zn+2]`, the Potency result was “inactive”.

On to `COc1cccc2c1C(=O)c1c(O)c3c(c(O)c1C2=O)C[C@@](O)(C(C)=O)C[C@@H]3O[C@H]1C[C@H](N)[C@H](O)[C@H](C)O1`, for which the Potency is 30.8 µM (active) and 4.22 µM (active).

`COc1ccc2cc1Oc1ccc(cc1)C[C@H]1c3c(cc4c(c3Oc3cc5c(cc3OC)CCN(C)[C@@H]5C2)OCO4)CCN1C`: the Potency was 26.6 µM (active).

With `CCCC(=O)OCOC(=O)C1=C(C)NC(C)=C(C(=O)OC)C1c1cccc(Cl)c1Cl` (stereo not given), the Potency entry was “inactive”.

On to `Cc1cc(C(C)(C)C)c(O)c(C)c1Cn1c(=O)n(Cc2c(C)cc(C(C)(C)C)c(O)c2C)c(=O)n(Cc2c(C)cc(C(C)(C)C)c(O)c2C)c1=O`, for which the Potency result was “inactive”.

As for `COc1ccc2c(c1)c(CC(=O)OC/C=C(\C)CC/C=C(\C)CCC=C(C)C)c(C)n2C(=O)c1ccc(Cl)cc1`, the Potency result was “inactive”.
